Measured values published in the supplement of paper PMC10849652.
About 7,900 targets were measured; listed, in parts, are those with a hit and a random draw of the rest. About 0.6% of all pairs of compound and target were hits.

Experiments:
Assay in all cases: log2 fold change, soluble protein after heating vs DMSO (PISA); higher = thermal stabilisation; K562 cells, 10 uM, 30 min; active = over 0.2 and 3.5 SD of the protein, either way, in both replicates (recomputed)
[1] = compound: CC[C@@H]1C(=O)N(C)c2cnc(Nc3ccc(C(=O)NC4CCN(C)CC4)cc3OC)nc2N1C1CCCC1
Outline: (§1)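 For each measurement, 10 μM compound was applied for 30 min to K562 cells at 2×10^6 cells/mL. Aliquots were heated for 3 min across 48°C-58°C, pooled, and extracted in PBS with 0.5% NP-40 at 4°C; the supernatant after 21,000xg for 90 min was soluble protein. This was quantified by TMTpro 16plex LC-MS/MS with channel sums equalised, and thermal stability was reported relative to control samples from duplicates, on a log2 fold-change scale.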

volasertib = compound: CC[C@@H]1C(=O)N(C)c2cnc(Nc3ccc(C(=O)N[C@H]4CC[C@H](N5CCN(CC6CC6)CC5)CC4)cc3OC)nc2N1C(C)C [volasertib]
Outline: as §1

[2] = compound: CC[C@H](C)N1C=C(C2=C(C=C(C=C21)C3=CN=C(C=C3)N4CCNCC4)C(=O)NCC5=C(C=C(NC5=O)C)C)C
Outline: as §1

epoxomicin = compound: CC[C@H](C)[C@@H](C(=O)N[C@@H]([C@@H](C)O)C(=O)N[C@@H](CC(C)C)C(=O)[C@]1(CO1)C)NC(=O)[C@H]([C@@H](C)CC)N(C)C(=O)C [epoxomicin]
Outline: as §1

[3] = compound: CCn1c(C(=O)N(C2CC2)C2CC2)cc2c3c(ncn3C)c(Nc3cc(C)n(C)n3)nc21
Outline: as §1

[4] = compound: CCn1cc(-c2ccnc3[nH]c(-c4cccc(CN(C)C)c4)cc23)c(-c2ccc(NC(=O)N(C)C)cc2)n1
Outline: as §1

[5] = compound: CN(C)CC(=O)Nc1ccc2[nH]c(=O)c3ccccc3c2c1
Outline: as §1

rosiglitazone = compound: CN(CCOC1=CC=C(C=C1)C[C@H]2C(=O)NC(=O)S2)C3=CC=CC=N3 (racemic) [rosiglitazone]
Outline: as §1

[6] = compound: CN1C2=C(C3=C1C(=O)N(N=C3)CC4=CC(=CC=C4)N)SC(=C2)S(=O)C
Outline: as §1

[7] = compound: CN1CCC(CNc2ccc3ncc(-c4cccc(OC(F)(F)F)c4)n3n2)CC1
Outline: as §1

Measured: log2 fold change

EIF4A1 (UniProt P60842)
active: volasertib -0.273
inactive: [1] -0.106 | [2] 0.079 | epoxomicin 0.001 | [3] 0.001 | [4] -0.052 | [5] 0.047 | rosiglitazone 0.06 | [6] -0.046 | [7] -0.126

DPH5 isoform 5 (UniProt Q9H2P9)
Sequence of UniProt Q9H2P9 (Q9H2P9 whole entry, looked up): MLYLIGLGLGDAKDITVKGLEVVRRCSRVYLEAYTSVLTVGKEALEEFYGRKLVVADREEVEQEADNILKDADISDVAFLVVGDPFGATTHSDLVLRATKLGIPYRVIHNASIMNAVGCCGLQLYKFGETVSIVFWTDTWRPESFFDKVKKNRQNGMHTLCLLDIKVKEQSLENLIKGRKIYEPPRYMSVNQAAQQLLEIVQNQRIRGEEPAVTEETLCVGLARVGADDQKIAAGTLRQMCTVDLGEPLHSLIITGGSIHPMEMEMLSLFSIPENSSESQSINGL
inactive: [1] 0.047 | volasertib 0.08 | [2] -0.022 | epoxomicin 0.049 | [3] -0.055 | [4] -0.018 | [5] -0.013 | rosiglitazone 0.013 | [6] -0.115 | [7] 0.034

EXOC8 (UniProt Q8IYI6)
inactive: [1] -0.212 | [2] 0.045 | epoxomicin -0.004 | [3] -0.088 | [4] 0.003 | [5] 0.073 | rosiglitazone 0.05 | [6] 0.009
active: volasertib -0.367 | [7] -0.295

CUX1 isoform 2 (UniProt Q13948)
inactive: [1] -0.055 | volasertib -0.188 | [2] 0 | epoxomicin -0.002 | [3] -0.112 | [4] 0.043 | [5] 0.317 | rosiglitazone 0.033 | [6] 0.016 | [7] 0.055

DDB1 (UniProt Q16531)
inactive: [1] 0.045 | volasertib 0.036 | [2] -0.032 | epoxomicin -0.024 | [3] 0.021 | [4] 0.009 | [5] -0.005 | rosiglitazone -0.01 | [6] -0.028 | [7] 0

DNAJC7 (UniProt Q99615)
active: volasertib -0.266
inactive: [1] -0.079 | [2] 0.104 | epoxomicin 0.073 | [3] -0.014 | [4] -0.025 | [5] 0.014 | rosiglitazone 0.017 | [6] -0.052 | [7] -0.142

DIP2A (UniProt Q14689)
Sequence of UniProt Q14689 (Q14689 whole entry, looked up): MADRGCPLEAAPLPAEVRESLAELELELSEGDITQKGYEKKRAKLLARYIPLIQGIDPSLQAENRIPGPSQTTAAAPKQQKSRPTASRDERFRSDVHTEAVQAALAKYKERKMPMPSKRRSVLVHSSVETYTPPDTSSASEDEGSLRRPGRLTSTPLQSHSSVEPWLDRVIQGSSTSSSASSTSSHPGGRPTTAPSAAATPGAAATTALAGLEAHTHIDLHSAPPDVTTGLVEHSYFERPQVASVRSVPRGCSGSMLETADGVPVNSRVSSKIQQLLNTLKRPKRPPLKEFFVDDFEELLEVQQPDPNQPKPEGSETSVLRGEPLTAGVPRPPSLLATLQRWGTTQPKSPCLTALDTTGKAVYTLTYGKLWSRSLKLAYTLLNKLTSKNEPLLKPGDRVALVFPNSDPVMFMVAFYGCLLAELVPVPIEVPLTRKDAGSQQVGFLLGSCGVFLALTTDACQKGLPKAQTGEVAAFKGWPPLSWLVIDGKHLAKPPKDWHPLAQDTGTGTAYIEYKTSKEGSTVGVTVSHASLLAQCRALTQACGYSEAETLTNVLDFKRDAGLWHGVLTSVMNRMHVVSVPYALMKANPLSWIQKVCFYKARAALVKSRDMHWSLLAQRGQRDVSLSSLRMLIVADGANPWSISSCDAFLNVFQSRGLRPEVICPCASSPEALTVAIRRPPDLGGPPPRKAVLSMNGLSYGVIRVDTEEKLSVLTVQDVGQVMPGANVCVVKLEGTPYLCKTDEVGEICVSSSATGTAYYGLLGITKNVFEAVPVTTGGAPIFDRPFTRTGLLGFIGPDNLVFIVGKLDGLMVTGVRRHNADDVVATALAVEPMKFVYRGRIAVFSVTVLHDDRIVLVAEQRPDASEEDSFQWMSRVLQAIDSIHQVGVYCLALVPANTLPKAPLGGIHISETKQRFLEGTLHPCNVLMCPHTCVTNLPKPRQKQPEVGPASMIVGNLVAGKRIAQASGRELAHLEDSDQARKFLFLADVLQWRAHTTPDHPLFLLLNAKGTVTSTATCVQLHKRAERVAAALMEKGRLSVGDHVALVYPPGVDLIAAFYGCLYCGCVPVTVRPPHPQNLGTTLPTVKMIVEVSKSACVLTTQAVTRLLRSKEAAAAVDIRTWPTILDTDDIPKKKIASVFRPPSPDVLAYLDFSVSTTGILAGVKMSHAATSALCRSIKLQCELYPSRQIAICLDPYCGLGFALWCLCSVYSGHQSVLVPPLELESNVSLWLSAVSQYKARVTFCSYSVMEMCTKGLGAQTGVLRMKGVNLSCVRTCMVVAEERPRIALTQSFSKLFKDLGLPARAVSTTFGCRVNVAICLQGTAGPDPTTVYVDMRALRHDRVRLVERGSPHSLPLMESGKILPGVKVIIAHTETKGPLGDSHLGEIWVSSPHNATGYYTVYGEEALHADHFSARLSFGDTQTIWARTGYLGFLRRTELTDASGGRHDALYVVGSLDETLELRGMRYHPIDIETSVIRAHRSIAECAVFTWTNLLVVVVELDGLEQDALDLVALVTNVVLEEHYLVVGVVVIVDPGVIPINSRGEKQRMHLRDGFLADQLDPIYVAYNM
inactive: [1] -0.065 | volasertib 0.026 | [2] -0.037 | epoxomicin -0.017 | [3] 0.037 | [4] -0.063 | [5] -0.041 | rosiglitazone -0.034 | [6] -0.045 | [7] 0.057

DHX36 (UniProt Q9H2U1)
Sequence of UniProt Q9H2U1 (Q9H2U1 whole entry, looked up): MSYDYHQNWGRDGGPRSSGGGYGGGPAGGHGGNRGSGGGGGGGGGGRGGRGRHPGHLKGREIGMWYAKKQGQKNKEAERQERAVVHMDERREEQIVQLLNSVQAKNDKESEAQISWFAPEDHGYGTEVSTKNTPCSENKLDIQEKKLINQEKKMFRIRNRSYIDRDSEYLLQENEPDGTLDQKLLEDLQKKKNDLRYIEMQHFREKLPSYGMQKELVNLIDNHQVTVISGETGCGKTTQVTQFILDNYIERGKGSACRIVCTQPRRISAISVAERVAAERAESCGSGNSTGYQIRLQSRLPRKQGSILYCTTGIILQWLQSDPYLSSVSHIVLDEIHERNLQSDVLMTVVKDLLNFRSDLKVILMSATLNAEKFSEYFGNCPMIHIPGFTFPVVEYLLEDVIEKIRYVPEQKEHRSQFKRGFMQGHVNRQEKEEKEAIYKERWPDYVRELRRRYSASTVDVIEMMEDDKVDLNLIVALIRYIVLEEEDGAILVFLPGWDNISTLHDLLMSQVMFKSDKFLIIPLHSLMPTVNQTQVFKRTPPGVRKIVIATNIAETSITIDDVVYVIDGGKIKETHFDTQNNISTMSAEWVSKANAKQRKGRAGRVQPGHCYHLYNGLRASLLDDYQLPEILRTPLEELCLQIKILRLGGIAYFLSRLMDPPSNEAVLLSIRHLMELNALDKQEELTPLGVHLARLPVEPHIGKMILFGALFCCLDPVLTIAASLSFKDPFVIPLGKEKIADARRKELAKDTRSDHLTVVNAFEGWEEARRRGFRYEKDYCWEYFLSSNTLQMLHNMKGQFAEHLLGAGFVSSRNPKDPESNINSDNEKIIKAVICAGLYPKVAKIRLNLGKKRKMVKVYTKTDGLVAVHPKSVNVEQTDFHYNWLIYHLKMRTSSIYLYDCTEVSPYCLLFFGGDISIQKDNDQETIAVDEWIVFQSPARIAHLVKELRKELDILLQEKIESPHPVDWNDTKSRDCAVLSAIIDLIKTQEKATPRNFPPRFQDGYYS
inactive: [1] 0.11 | volasertib 0.059 | [2] 0.002 | epoxomicin -0.032 | [3] -0.009 | [4] 0.032 | [5] -0.032 | rosiglitazone -0.015 | [6] 0.086 | [7] -0.027

EEF1G isoform 2 (UniProt P26641)
active: volasertib -0.364
inactive: [1] -0.164 | [2] 0.075 | epoxomicin 0.008 | [3] -0.012 | [4] -0.005 | [5] 0.022 | rosiglitazone 0.005 | [6] 0.011 | [7] 0.016

DHRS3 (UniProt O75911)
Sequence of UniProt O75911 (O75911 whole entry, looked up): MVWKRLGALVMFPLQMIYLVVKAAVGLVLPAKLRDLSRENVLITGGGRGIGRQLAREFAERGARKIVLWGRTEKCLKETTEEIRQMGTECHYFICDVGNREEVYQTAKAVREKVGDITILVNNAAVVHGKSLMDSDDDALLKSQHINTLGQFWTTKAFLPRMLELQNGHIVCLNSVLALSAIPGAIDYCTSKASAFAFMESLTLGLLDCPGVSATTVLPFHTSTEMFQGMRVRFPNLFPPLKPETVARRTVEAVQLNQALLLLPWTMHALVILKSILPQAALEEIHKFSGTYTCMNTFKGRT
inactive: [1] 0.134 | volasertib 0.02 | [2] 0.02 | epoxomicin -0.002 | [3] 0.001 | [4] 0.001 | [5] -0.054 | rosiglitazone -0.013 | [6] -0.062 | [7] 0.056

E2F4 (UniProt Q16254)
inactive: [1] -0.057 | volasertib -0.139 | [2] 0.036 | epoxomicin -0.008 | [3] -0.017 | [4] -0.025 | [5] -0.024 | rosiglitazone 0.056 | [6] 0.009
active: [7] -0.245

DCTN1 isoform 4 (UniProt Q14203)
inactive: [1] 0.01 | volasertib -0.1 | [2] 0.078 | epoxomicin 0.02 | [3] -0.157 | [4] -0.024 | [5] 0.052 | rosiglitazone 0.086 | [6] 0.149 | [7] -0.096

ECH1 (UniProt Q13011)
active: [7] 0.694
inactive: [1] 0.019 | volasertib 0.276 | [2] 0.024 | epoxomicin 0.036 | [3] -0.032 | [4] -0.021 | [5] 0.023 | rosiglitazone 0.052 | [6] -0.041

EOGT (UniProt Q5NDL2)
inactive: [1] -0.004 | volasertib 0.013 | [2] -0.037 | epoxomicin 0.05 | [3] -0.007 | [4] 0.001 | [5] 0 | rosiglitazone 0.022 | [6] 0.021 | [7] 0.062

EXOC7 (UniProt Q9UPT5)
active: volasertib -0.619 | [7] -0.317
inactive: [1] -0.156 | [2] 0.09 | epoxomicin 0.048 | [3] -0.091 | [4] 0.015 | [5] 0.006 | rosiglitazone 0.048 | [6] 0.033

DHFR (UniProt P00374)
Sequence of UniProt P00374 (P00374 whole entry, looked up): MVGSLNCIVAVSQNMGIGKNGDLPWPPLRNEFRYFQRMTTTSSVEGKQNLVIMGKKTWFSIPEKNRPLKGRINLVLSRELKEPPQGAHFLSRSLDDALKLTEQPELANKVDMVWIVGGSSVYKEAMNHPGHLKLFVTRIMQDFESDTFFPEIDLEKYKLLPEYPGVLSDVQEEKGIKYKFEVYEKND
active: [7] 1.64
inactive: [1] 0.002 | volasertib -0.11 | [2] 0.088 | epoxomicin -0.013 | [3] -0.101 | [4] -0.077 | [5] 0.091 | rosiglitazone 0.046 | [6] 0.113

DNAJC1 (UniProt Q96KC8)
Sequence of UniProt Q96KC8 (Q96KC8 whole entry, looked up): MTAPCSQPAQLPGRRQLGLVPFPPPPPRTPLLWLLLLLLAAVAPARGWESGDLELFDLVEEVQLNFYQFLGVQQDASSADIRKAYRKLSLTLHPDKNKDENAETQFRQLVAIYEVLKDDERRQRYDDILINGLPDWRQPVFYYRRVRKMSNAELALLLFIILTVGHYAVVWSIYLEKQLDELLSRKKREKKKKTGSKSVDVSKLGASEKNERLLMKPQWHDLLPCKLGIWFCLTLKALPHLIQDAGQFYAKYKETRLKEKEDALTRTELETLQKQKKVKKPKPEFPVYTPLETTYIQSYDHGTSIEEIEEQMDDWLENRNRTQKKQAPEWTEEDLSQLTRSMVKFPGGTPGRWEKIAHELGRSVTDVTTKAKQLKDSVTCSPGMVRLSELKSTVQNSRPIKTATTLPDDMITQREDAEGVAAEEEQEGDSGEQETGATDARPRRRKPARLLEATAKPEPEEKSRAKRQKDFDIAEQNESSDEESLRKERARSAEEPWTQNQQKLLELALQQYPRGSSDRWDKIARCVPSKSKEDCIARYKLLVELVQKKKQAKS
inactive: [1] -0.097 | volasertib -0.185 | [2] 0.024 | epoxomicin 0.037 | [3] 0.008 | [4] 0.014 | [5] 0.002 | rosiglitazone 0.014 | [6] -0.01 | [7] -0.144

EFCAB14 (UniProt O75071)
inactive: [1] -0.033 | volasertib -0.089 | [2] -0.078 | epoxomicin 0.068 | [3] 0.045 | [4] 0.06 | [5] -0.018 | rosiglitazone -0.009 | [6] 0.028 | [7] -0.178

DMAC1 (UniProt Q96GE9)
Sequence of UniProt Q96GE9 (Q96GE9 whole entry, looked up): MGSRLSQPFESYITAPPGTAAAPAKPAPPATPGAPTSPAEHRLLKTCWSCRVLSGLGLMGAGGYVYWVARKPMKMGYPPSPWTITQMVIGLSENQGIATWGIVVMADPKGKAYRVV
inactive: [1] 0.269 | volasertib 0.016 | [2] -0.038 | epoxomicin -0.084 | [3] 0.057 | [4] -0.041 | [5] 0.001 | rosiglitazone -0.025 | [6] -0.007 | [7] 0.015

CWC27 (UniProt Q6UX04)
active: volasertib -0.421
inactive: [1] -0.103 | [2] 0.086 | epoxomicin 0.094 | [3] -0.089 | [4] 0.117 | [5] 0.066 | rosiglitazone 0.143 | [6] -0.011 | [7] -0.091

EXOC1 (UniProt Q9NV70)
inactive: [1] -0.219 | volasertib -0.44 | [2] 0.077 | epoxomicin -0.012 | [3] -0.081 | [4] 0.023 | [5] 0.084 | rosiglitazone 0.115 | [6] 0.1 | [7] -0.319

ELOC (UniProt Q15369)
Sequence of UniProt Q15369 (Q15369 whole entry, looked up): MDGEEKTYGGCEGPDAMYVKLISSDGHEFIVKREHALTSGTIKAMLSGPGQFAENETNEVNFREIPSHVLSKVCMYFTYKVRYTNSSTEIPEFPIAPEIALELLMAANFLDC
inactive: [1] -0.009 | volasertib -0.016 | [2] 0.042 | epoxomicin 0.028 | [3] 0.006 | [4] -0.087 | [5] 0.108 | rosiglitazone 0.011 | [6] -0.033 | [7] -0.014

DNAJB12 (UniProt Q9NXW2)
Sequence of UniProt Q9NXW2 (Q9NXW2 whole entry, looked up): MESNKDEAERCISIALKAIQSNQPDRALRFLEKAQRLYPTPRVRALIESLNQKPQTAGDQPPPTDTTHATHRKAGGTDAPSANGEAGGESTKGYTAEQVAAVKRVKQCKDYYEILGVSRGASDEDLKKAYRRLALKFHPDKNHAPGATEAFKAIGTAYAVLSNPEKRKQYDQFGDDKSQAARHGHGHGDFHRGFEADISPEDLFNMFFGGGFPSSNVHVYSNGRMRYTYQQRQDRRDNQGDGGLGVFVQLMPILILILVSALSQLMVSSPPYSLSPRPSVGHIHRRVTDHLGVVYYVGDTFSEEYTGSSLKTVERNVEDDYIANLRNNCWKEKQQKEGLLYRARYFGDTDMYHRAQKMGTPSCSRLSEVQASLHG
inactive: [1] -0.045 | volasertib -0.123 | [2] -0.033 | epoxomicin -0.003 | [3] -0.096 | [4] 0.024 | [5] 0.022 | rosiglitazone 0.023 | [6] 0.068 | [7] -0.081

EXTL2 (UniProt Q9UBQ6)
inactive: [1] 0.057 | volasertib -0.052 | [2] 0.041 | epoxomicin -0.035 | [3] -0.04 | [4] -0.046 | [5] 0.06 | rosiglitazone -0.024 | [6] -0.001 | [7] -0.157

EDC4 (UniProt Q6P2E9)
active: volasertib -0.47
inactive: [1] -0.126 | [2] 0.042 | epoxomicin 0 | [3] -0.009 | [4] 0.039 | [5] -0.006 | rosiglitazone 0.014 | [6] 0.07 | [7] -0.084

EXOC5 (UniProt O00471)
active: volasertib -0.596
inactive: [1] -0.236 | [2] 0.093 | epoxomicin 0.041 | [3] -0.046 | [4] 0.022 | [5] 0.066 | rosiglitazone 0.044 | [6] 0.054 | [7] -0.215

CTSH (UniProt P09668)
inactive: [1] -0.087 | volasertib -0.06 | [2] 0.008 | epoxomicin -0.022 | [3] 0.03 | [4] 0.057 | [5] 0.001 | rosiglitazone 0.004 | [6] -0.008
active: [7] -0.295

DYNC1I2 isoform 5 (UniProt Q13409)
inactive: [1] 0.004 | volasertib 0.005 | [2] 0.004 | epoxomicin 0.026 | [3] 0.011 | [4] -0.003 | [5] 0.002 | rosiglitazone -0.024 | [6] -0.041 | [7] -0.035

DCTPP1 (UniProt Q9H773)
Sequence of UniProt Q9H773 (Q9H773 whole entry, looked up): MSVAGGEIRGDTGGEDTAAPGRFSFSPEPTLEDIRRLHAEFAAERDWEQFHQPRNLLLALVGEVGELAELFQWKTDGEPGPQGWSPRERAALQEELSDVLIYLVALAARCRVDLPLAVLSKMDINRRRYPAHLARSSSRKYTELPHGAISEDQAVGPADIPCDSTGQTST
inactive: [1] 0.007 | volasertib -0.016 | [2] -0.059 | epoxomicin 0.062 | [3] -0.012 | [4] -0.032 | [5] -0.012 | rosiglitazone 0.012 | [6] -0.048 | [7] 0.201

CWF19L2 (UniProt Q2TBE0)
inactive: [1] -0.051 | volasertib -0.107 | [3] -0.131 | [4] 0.094 | [6] 0.231 | [7] 0.21
